Screens: PubChem BioAssay, National Center for Advancing Translational Sciences (NCATS)
HT1080NT lethal = kills 2HG-producing HT-1080-NT fibrosarcoma cells; HT-1080-NT fibrosarcoma viability, CellTiter-Glo ATP luminescence, 48 h; Potency, µM (series often up to 46.1 µM), actives largely listed as cytotoxic; actives 1.6% (n = 360,000);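 also: NT is the 2HG producing partner of a matched IDH1 knockdown line; nearly all actives have a fitted effect of over 55% in size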
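HT-1080-NT fibrosarcoma cells (2HG-overproducing), 750 cells/well in RPMI with 5% FBS, dosed after 2 h and incubated 48 h at 37C. CellTiter-Glo luminescence normalized to DMSO and no-cell wells; concentration-response curves fitted and classed.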
ATXN2 expr inh = ATXN2 expression inhibition | HEK-293 ATXN2-luciferase reporter, luminescence, 24 h | Potency, µM (titrated, usually from 57 µM), usual class: inhibitors | actives 0.72% (n = 360,000) | AID 1745845; also: nearly all actives have a fitted effect of over 55% in size
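qHTS (up to 57 uM final) was run with 24 h compound exposure of reporter cells at 37 °C. Each well was multiplexed: SteadyGlo luminescence measured ATXN2-luciferase expression after a fluorogenic Gly-Phe-AFC viability readout (25 uM final).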
S2 tox = reduces viability in counter-screen for ATXN expression inhibitors | actives 0.49% (n = 400,000) | Potency, µM (doses to about 56.7 µM), most hits filed as cytotoxic | S2 cells (HEK-293 line with an ATXN2-luciferase reporter) viability, CellTiter-Fluor protease fluorescence, 24 h; also: nearly all actives have a fitted effect of over 40% in size
HT1080 IDH1KD tx = HT-1080 IDH1 knockdown cell toxicity (counter line); HT-1080 IDH1 knockdown viability, ATP luminescence, 48 h; Potency, µM (titrated, usually from 46.1 µM), hits mostly cytotoxic; actives 2% (n = 360,000)
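Using the IDH1-knockdown HT-1080 line run in the same batch and compound series as the NT line, viability after 48 h at 37 °C was determined by CellTiter-Glo luminescence and expressed as % activity.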
TGFb inhibitor = TGF-b pathway inhibition; HepG2 CAGA-GFP TGF-b/SMAD3 reporter, GFP fluorescence, 18 h; TGF-beta stimulated, 500 pg/mL final; Potency, µM (series often up to 46.1 µM), usual class: inhibitors; actives 1.2% (n = 410,000); also: nearly all actives have a fitted effect of over 65% in size
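HEPG2 CAGA-GFP cells (1000/well, DMEM with 1% FBS) were pre-incubated 2 h at 37 degrees C, given compound by pin tool, then stimulated with TGF-beta at 500 pg/mL final for 18 h before per-cell GFP fluorescence imaging.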
HepG2 tox = kills HepG2 cells in TGF-b inhibitor counter-screen; Potency, µM (highest dose often 46.1 µM), actives largely listed as cytotoxic; HepG2 CAGA-GFP viability, ATP luminescence, 18 h; actives 0.76% (n = 410,000)
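CellTiter-Glo luminescence gave cytotoxicity after 18 hours at 37 degrees C. The cells were HepG2 CAGA-GFP in 1% FBS DMEM, stimulated with 500 pg/mL TGF-beta after compound addition. %Activity was normalised to no-cell wells (complete cell-killing) and DMSO (no toxicity), and curves were fitted and classified.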
Hits are given with their value; - = inactive; ? = inconclusive; . = no result shown; ! = a repeat was not active; [ ] = remark or other dose. Most compounds without a hit are left out; they make up all but 3.8% or so of the library. Calls follow the shape of the dose curve; as a rule, active = well fitted curve in the direction sought with a large enough effect; inconclusive = small, poorly fitted or top-dose-only effect, or another doubt; inactive = no such curve, though single readings can be large; an effect the other way counts as inactive or inconclusive.

SMILES	HT1080NT lethal	ATXN2 expr inh	S2 tox	HT1080 IDH1KD tx	TGFb inhibitor	HepG2 tox
COc1cc(OC)nc(O[C@H](C(=O)O)C(OC)(c2ccccc2)c2ccccc2)n1	.	-	-	.	.	.
Cc1ccc2c(CNCCc3ccc(Cl)cc3)c(C(=O)O)n(Cc3ccc(F)cc3)c2c1	.	-	?	.	?	-
O=C(Cn1nc(C(F)(F)F)c2c1CCC2)Nc1ccc(Cl)cc1	.	?	?	.	?	-
CCCC[n+]1ccn(-c2nc3ccccc3nc2[N-]S(=O)(=O)c2ccccc2)c1	-	-	-	-	-	-
N#Cc1nc(-c2cccs2)oc1NCc1ccc2c(c1)OCO2	-	-	-	-	-	7.9µM
CC(=O)/C=N/Nc1ccccc1	?	-	-	-	22µM	-
O=C(/C(=C/O)N=Nc1ccccc1)c1ccco1	-	-	?	-	-	-
O=C(CCc1nc2ccccc2c(=O)[nH]1)NCc1ccco1	-	-	-	-	-	-
Cc1ccc2nsnc2c1NC(=O)c1ccc(-c2cc(Cl)ccc2Cl)o1	16µM	?	?	-	?	-
C[C@@H](Oc1ccc2[nH]nc(C=Cc3cnn(CCO)c3)c2c1)c1c(Cl)cncc1Cl	.	21.7µM	.	.	.	.
Cc1cc(C)c(NC(=O)Cn2c(=O)n(Cc3ccc(C(=O)NCc4ccco4)cc3)c(=O)c3sccc32)c(C)c1	.	.	.	.	10µM	-
CCn1c(C(=O)Nc2ccc(C)cc2C)cc2sc(Cl)cc21	.	-	-	.	-	-
N#Cc1nc(N2CCCC2)nc(N(c2ccccc2)c2ccccc2)n1	.	.	.	.	-	-
Cc1ccc(NC(=O)c2ccc(F)c(S(=O)(=O)N3CCc4ccccc4C3)c2)cc1F	.	.	.	.	?	-
Nc1c(C(=O)NCc2ccc3c(c2)OCO3)c2nc3ccccc3nc2n1CCCN1CCOCC1	?	?	-	-[9.24 µM]	?	11.2µM
Cc1cccc(-c2nc(CSCC(=O)NCCc3ccc(Cl)cc3)c(C)o2)c1	.	.	.	.	13µM	-
Cc1cc(=O)oc2c(C(=O)/C=C/c3ccccc3)c(O)ccc12	-	-	-	-	-	-
COc1ccc(C[C@H]2CN3C(=NC[C@@H]3Cc3ccc(O)cc3)N2CCNC(=O)c2ccc(C)c(Br)c2)cc1	?	25µM	.	?	?	16µM
COc1ccccc1C1CN(CCNC(=O)[C@@H]2CSC(=O)N2)Cc2ccccc2O1 (stereo partly specified)	.	.	-	.	.	.
CN(C)CC1CCC/C(=C\c2ccc(OC(=O)c3ccc(Cl)cc3)cc2)C1=O (stereo unspecified)	?	-	24µM	2.9µM	?	-
COCc1ccc(CN2Cc3ccccc3OC(c3ccccc3F)C2)o1 (stereo unspecified)	.	.	-	.	.	.
N#CC1=C(N)NC(SCC(=O)Nc2ccc(Br)cc2)=C(C#N)C12CCCCC2	?	-	-	?	18µM	-
N#CC1=C(N)OC2=C(CCc3ccccc32)C1c1ccccc1Cl (stereo unspecified)	7.3µM	-	-	4.6µM	-	-
Cc1ccc(Nc2c(-c3ccc(C)s3)nc3ncccn23)cc1	.	.	.	.	-	-
CCCc1cc(=O)[nH]c(SCC(=O)Nc2cc(S(=O)(=O)N3CCCCC3)ccc2C)n1	10µM	-	-	15µM	?	16µM
SMILES	HT1080NT lethal	ATXN2 expr inh	S2 tox	HT1080 IDH1KD tx	TGFb inhibitor	HepG2 tox
Cc1cc(C)c(S(=O)(=O)c2ccc(Cl)cc2)c(Cl)n1	-	-	-	-	-	-
Cc1cc(NCc2ccccn2)n2nc(C)c(-c3ccccc3)c2n1	?	?	?	-	11µM	-
CCOC(=O)CC(NC(=O)CCc1c(C)nc2c(-c3ccccc3)c(C)nn2c1C)c1ccc(C)cc1 (stereo unspecified)	.	?	-	.	10µM	-
CN(C)c1ccc(/C=C/c2cc(Cl)nc3ccccc23)cc1	.	.	.	.	?	-
Cn1c(=S)c2[nH]c(SCC3CCCO3)nc2n(C)c1=O (stereo unspecified)	-	-	-	-	?	11µM
Clc1cc2cccnc2c2ccccc12	-	-	-	-	-	-
CCc1c(C2CC2)ncn1Cc1cccc(-c2ccccc2)c1	21µM	.	.	16µM	.	.
C=CCn1cccc(/C=C/C(=O)c2ccc(C(C)(C)C)cc2)c1=S	?	25µM	.	-	?	-
CC(C)(C)c1ccc(S(=O)(=O)N2CCC(O)(c3ccc(Cl)cc3)CC2)cc1	?	.	?	-	13µM	-
COc1ccc(S(=O)(=O)NCc2ccccn2)cc1NC(=O)c1ccccc1	8.2µM	-	?	13µM	-	-
COc1ccc(OC)c(C(C[N+](=O)[O-])c2c(C)cc3ccccn23)c1 (stereo unspecified)	23µM	?	?	18µM	-	-
COc1ccc(Cn2cc(CN3CC(N4CCN(Cc5ccccc5F)CC4)CS3(=O)=O)nn2)cc1 (stereo unspecified)	-	-	-	23µM	.	.
O=S(=O)(O)c1cc(O)c2c(O)c(N=Nc3cc(Cl)ccc3O)c(S(=O)(=O)O)cc2c1	?	?	8.9µM	?	-	-
Cn1nccc1C(=O)Nc1cc(Cl)ccc1Cl	-	.	-	-	-	-
CC1=CC(=O)C=CC1=Nc1ccc(N(C)C)cc1	?	?	?	?	25.1µM	-
CC(=O)c1sc(NC(=O)CCS(=O)(=O)c2ccccc2)nc1C	-	?	?	?	18µM	-
CCN(CC)S(=O)(=O)c1ccc(C(=O)Nc2nnc(COC)o2)cc1	-	-	-	-	-	-
COc1ccccc1-c1cc(C(=O)N/N=C/c2ccc(C)o2)c2ccccc2n1	-	-	-	?	-	-
CCOC(=O)CC(NC(=O)CCc1c(C)nc2cc(-c3ccccc3)nn2c1C)c1ccc(C)cc1 (stereo unspecified)	.	?	?	.	?	-
C[C@@H]1C(c2cccc(Cl)c2)=NN(c2ccc(Br)cc2)[C@H]1C(=O)N1CCOC1=O	?	-	.	?	10µM	-
CCc1ccc(C(=O)c2cn(Cc3ccccc3)c3cc(OC)c(OC)cc3c2=O)cc1	.	-	?	.	?	-
COc1ccnc2[nH]cc(C(=O)C(=O)N3CCN(C(=O)c4ccccc4)C[C@@H]3C)c12	.	-	.	.	.	.
CC(=O)c1cccc(NS(=O)(=O)c2ccc3[nH]c4c(c3c2)CCCCCC4)c1	.	-	?	.	?	-
COC(=O)c1cc2nc(-c3ccccc3)cc(C)n2n1	-	-	-	-	?	-
c1ccc2nc3c(nc2c1)c1ccccc1n3CCN1CCOCC1	-	-	-	12.6µM	-	-
COc1ccc(CC(N)c2csc(NC(=O)NCc3ccccc3)n2)cc1 (stereo unspecified)	?	?	?	18µM	-	-
